Data reported in PubChem BioAssay AID1662 (Broad Institute, 2009).
The campaign covered roughly 300,000 compounds. About 4,000 (1.3%) were called active. Only a selection was taken, and actives are over-represented in it overall. Values without a mark were called inactive.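 The calls were made as follows: active = mean replicate score, as percent of positive control median, at least 50; inconclusive = mean below 50 but one replicate at or above 50; inactive = mean and every replicate below 50.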

Experiment: S. pyogenes SKKanGAS growth inhibitors in kanamycin, primary screen, streptokinase expression inhibitor project, SKKanGAS strain, BacTiter-Glo luminescence (AID 1662);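 also: strain carries kanamycin resistance gene driven by streptokinase promoter and grows in 40 µg/ml kanamycin; loss of luminescence reflects streptokinase promoter inhibition or plain growth inhibition; 0% = median of DMSO wells and 100% = positive control at its reference dose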
Settings: 6 h, at 7.5 µM, hits give high values

Structure (SMILES)	inhibition
Cc1ccc(C)c(N2CCN(C(=O)CCCCCn3c(=S)[nH]c4ccc(N5CCOCC5)cc4c3=O)CC2)c1	50.8% (active)
CC1=NNC(=O)C1CCC(=O)N/N=C\c1cccc(Cl)c1 (centres undefined)	4.3%
Cc1nn(CCCC(=O)NCc2ccccc2Cl)c(=O)c2nccn12	-6.9%
CN(C(=O)CN1C(=O)NC(C)(CCc2ccccc2)C1=O)c1ccccc1 (centres undefined)	-1.34%
Cc1cc(C)c(NC(=O)c2oc3ccccc3c2COc2ccccc2)c(C)c1	58.7% (active)
CN(C)c1nc(=Nc2cccc(Cl)c2)ss1	53.2% (active)
O=C(/C=C/c1cnc2ccccc2n1)NC1CCCCCC1	2.73%
O=S(=O)(c1cccc(-c2cn3ccccc3n2)c1)N1CCCC1	-3.54%
CCOC(=O)C1(CCOc2ccccc2)CCN(Cc2cc(OC)cc(OC)c2)CC1	-5.86%
O=C(CN(c1cccc(Cl)c1)S(=O)(=O)c1ccccc1)NN=C1CCCC1	6.57%
Cc1cccc(N2CCN(C(=O)c3cnn4c(C(F)F)cc(-c5ccccc5)nc34)CC2)c1C	38.6%
Brc1ccccc1C1Nc2cccc3cccc(c23)N1	56.8% (active)
CC(C)C(=O)Nc1ccc2c3c(cccc13)CC2	-4.74%
Cc1onc(-c2ccccc2)c1C(=O)NNC(=S)NC(=O)c1ccc(F)cc1	7.91%
CC(=O)Nc1ccc(NC(=O)CSc2ncnc3c2cnn3Cc2ccccc2)cc1	3.94%
O=C(NCCN1CCOCC1)c1cc(-c2cccs2)nc2ccccc12	-10.4%
CCCCN=C1C([N+](=O)[O-])=CC=C2C1=NC1(CCCCC1)N2O	2.56%
Cc1ccc(-c2csc(N3CCN(c4cc5c(cc4Cl)nc(-c4ccncc4)n5CCOCCO)CC3)n2)cc1	47.5%
O=C(Cc1ccc(S(=O)(=O)N2CCOCC2)s1)NCCOc1ccccc1F	2.98%
Cc1ccc2cccc(S(=O)(=O)N3CCN(c4ccccc4F)CC3)c2n1	-8.1%
COC(=O)N/N=C/c1c[n+]([O-])c2ccccc2[n+]1[O-]	50.6% (active)
O=c1c2cc(Br)ccc2nc(-c2cccc(Cl)c2)n1O	78.4% (active)
Nc1nc(SCC(=O)NNc2c(Cl)cc(Cl)cc2Cl)n[nH]1	7.52%
Cc1cccc(C(=O)NCCCN(C)CCCNC(=O)c2cccc(C)c2)c1	-2.44%

Structure (SMILES)	inhibition
Oc1ccc(CN2CCN(c3ncccn3)CC2)cc1	-0.583%
CCCCCCCCCCCCC(NC(C)=O)(C(=O)OCC)C(=O)OCC	61.2% (active)
Cc1cc(C)c(C2C3=C(Nc4c2c(C)nn4-c2ccccn2)c2ccccc2C3=O)c(C)c1 (centres undefined)	57.1% (active)
COc1ccc(Nc2ncnc3sc(-c4ccccc4)cc23)c(OC)c1	17.7%
CCOC(=O)C1(Cc2ccccc2C)CCCN(C(=O)CN2C(=O)CSC2=O)C1 (centres undefined)	5.85%
COC(=O)c1ccc(Oc2nc(Nc3ccc(F)cc3)nc(N3CCCC3)n2)cc1	18.8%
Cc1ccc(OCc2n[nH]c(=S)n2-c2ccc(C)cc2)cc1	-0.726%
COc1cc2ccccc2cc1C(=O)Nc1ccc(NC(=O)c2cccs2)cc1	64.7% (active)
CCOc1ccc(C(=O)NC(=S)Nc2ccc(NC(=O)C(C)C)cc2)cc1[N+](=O)[O-]	19.7%
COc1ccccc1/C=N\Nc1cc(C)nc(-n2nc(C)cc2C)n1	101% (active)
Cc1nc(NC(=O)c2ccc3c(c2)OCCO3)ccc1Br	-9.44%
CSCc1nnc(NC(=O)c2ccc(S(=O)(=O)N3CCCCC3C)cc2)o1 (centres undefined)	39.4%
CCO[C@@H]1OC(C(N)=O)=C[C@H](c2ccc(Br)cc2)[C@H]1CCCO	0.82%
COc1ccccc1NC(=O)CSc1nc2sc3c(c2c(=O)n1-c1ccccc1)CCN(C)C3	-17%
Cc1nc2ccc(S(=O)(=O)N(C)CC(=O)NC(C)c3ccccc3)cc2s1 (centres undefined)	-15%
CCOC(=O)c1c(-c2ccccc2)oc2ccc(OCC(N)=O)cc12	-10.7%
COc1ccccc1NC(=O)CSc1nc2sc(C)c(C)c2c(=O)n1Cc1ccco1	52.6% (active)
CCCNC(=O)CCn1cc(-c2ccc(OC)cc2)nc1CCN	-0.358%
c1ccc(-c2oc3ncnc(N4CCOCC4)c3c2-c2ccccc2)cc1	-2.29%
Cc1ccc(-c2ccc(=O)n(Cc3ccc(F)cc3Cl)n2)cc1	12.7%
CC(C)C(=O)Nc1nnc(SCC(=O)N2C(C)CCCC2C)s1 (centres undefined)	-1.25%
CN(c1ccccc1)S(=O)(=O)c1cc(C(=O)OCC(=O)N2CCN(C(=O)c3ccco3)CC2)ccc1Cl	-0.977%
CC(=O)N/C(=N/c1nc(C)cc(C)n1)Nc1ccc(F)cc1F	-6.21%
Nc1cccc2c1C(=O)N(Cc1nnc(-c3ccccc3Br)o1)C2=O	-13.7%

Structure (SMILES)	inhibition
CCc1nnc(NC(=O)C2CC(=O)N(c3ccc4c(c3)OCCO4)C2)s1 (centres undefined)	-3.71%
COc1ccc(C2/C(=C(/O)c3ccc4c(c3)CC(C)O4)C(=O)C(=O)N2Cc2ccncc2)cc1 (centres undefined)	1.18%
Cc1cccc(C(=O)NC(=S)N(C)C2CCCCC2)c1	55.3% (active)
N=c1c2c(-c3ccccc3)c(-c3ccccc3)n(Cc3ccccc3)c2ncn1CCCO	-1.98%
Cc1ccc(NC(=S)NC(=O)c2ccc(-c3ccccc3)cc2)cc1	9.46%
CCCCC(NS(=O)(=O)c1ccc(C)cc1)C(=O)Oc1ccc2c3c(c(=O)oc2c1)CCC3 (centres undefined)	8.5%
C=CCSc1nc2c(c(=O)[nH]c(=O)n2C)n1Cc1ccccc1	-11.2%
Cc1ccc(SCc2c(C(=O)N/N=C/c3cccnc3)nnn2-c2nonc2N)cc1	3.15%
CC(C)NC(=S)NN=C1CCCCCCCCCCC1	63.8% (active)
Cc1cc([N+](=O)[O-])ccc1NC(=O)c1ccc(NC(=O)C(C)C)cc1	10.6%
CC(C)CN(Cc1c(O)ccc2c(=O)c(-c3ccccc3)coc12)CC(C)C	0.595%
Cc1ccc(-n2[nH]c(C)c(/C=N/N3C(=O)c4cccc5cccc(c45)C3=O)c2=O)cc1	8.48%
Cc1cc(C)cc(C(=O)NC(CC(N)=O)c2ccc(N3CCC(N4CCCCC4)CC3)c([N+](=O)[O-])c2)c1 (centres undefined)	-2.72%
Cc1ccccc1NCC(=O)N/N=C\c1ccc([N+](=O)[O-])s1	7.47%
CCOc1ccccc1Nc1ccc2nonc2c1[N+](=O)[O-]	-0.208%
CCCCCC(=O)NC(=S)NNC(=O)c1ccc([N+](=O)[O-])cc1	21.9%
Cc1ccc(C)c(NC(=S)NNC(=O)c2csc(C)c2)c1	-5.04%
CC1(C)CC2CC(C)(CN2c2ncnc3ccc(Br)cc23)C1 (centres undefined)	18.3%
Cc1cccc(NC(=S)Nc2ccc3cn[nH]c3c2)c1	2.46%
Oc1ccc(Br)cc1/C=N/Nc1ccccn1	106% (active)
Cc1cccc(NC(=O)C2CCN(C(=O)NC3CCCCC3)CC2)c1	3.22%
CCCc1cc(=O)[nH]c2nnc(SCC(=O)Nc3nnc(SCC)s3)n12	15.3%
O=C(Cc1ccc(S(=O)(=O)N2CCOCC2)s1)N1CCN(c2ccc(C(F)(F)F)cc2[N+](=O)[O-])CC1	3.49%
CCN(CC)S(=O)(=O)c1ccc(N(C)Cc2ccc(C(F)(F)F)cc2)nc1	-5.95%

Structure (SMILES)	inhibition
CCOc1cc(N2CCOCC2)c(OCC)cc1NC(=O)c1cc(C)nc2ccccc12	6.5%
Cc1ccc(OCc2nnc(SC3CCc4ccccc4C3=O)n2C)cc1 (centres undefined)	1.05%
CC(=C1C(=O)c2ccccc2C1=O)N1CCN(c2ccccn2)CC1	1.02%
CC(C)(C)c1ccc(C(=O)NCCn2c(N)c(C#N)c3nc4ccccc4nc32)cc1	8.82%
COc1cccc2c(N/N=C/c3ccco3)cc(C)nc12	-8.63%
COc1cccc(/C=N/NC(=O)c2[nH]nc3c2CCc2ccccc2-3)c1O	79% (active)
NNC(=O)c1ccc(COCC(F)(F)C(F)F)cc1	-2.77%
Cc1cc(C)cc(OCC(=O)Nc2cc(NC(=O)COc3cc(C)cc(C)c3)cc(C(=O)O)c2)c1	26%
O=C(O)c1ccc(NS(=O)(=O)c2ccc3c(c2)C(=O)c2cc(S(=O)(=O)Nc4ccc(C(=O)O)cc4)ccc2-3)cc1	7.11%
COc1ccc(N=Nc2c(-c3ccc(OC)cc3)[nH]oc2=O)cc1	6.47%
O=[N+]([O-])c1c(NCCO)cc(Sc2nc3ccccc3s2)c2nonc12	51.8% (active)
O=C(N/N=C/c1cc(Cl)cc([N+](=O)[O-])c1O)C(O)(c1ccccc1)c1ccccc1	94.7% (active)
O=C(NCCc1ccccn1)c1cc(-c2ccc(Cl)cc2)nc2ccccc12	1.78%
N#Cc1c(-c2ccccc2)nc(SCc2cccc(C(F)(F)F)c2)[nH]c1=O	67.4% (active)
Cc1ccc(NC(=O)C2CC(=O)N(c3ccc4c(c3)OCCO4)C2)cc1S(=O)(=O)N1CCCCCC1 (centres undefined)	-2.91%
O=C(O)c1cccnc1Sc1ncnc2sc3c(c12)CCC3	-1.33%
Cc1nn2c(NCCN(C)C)c3c(nc2c1-c1ccccc1)CCC3	6.41%
Clc1ccc(Cl)c(Oc2ccc(Oc3nc(Cl)ccc3Cl)cc2)n1	-7.12%
O=c1[nH]c(CSc2ccccc2)nc2c1oc1ccccc12	-3.16%
CC(C)Cn1c(N)c(C(=O)NCc2cccs2)c2nc3ccccc3nc21	88.2% (active)
O=C(NCc1cccnc1)Nc1cccc(NC(=O)NCc2cccnc2)c1F	-0.181%
CCCC(CCC(=O)OC)(C(=O)OCC)c1csc(N)n1 (centres undefined)	-8.11%
